# In PubChem BioAssay (NCATS):
# Inconclusive results are not listed. Entries that show only a call come without a potency. Values without a mark were called inactive. Calls of active or inactive are those of the source. Unless noted, calls follow the shape of the dose curve; as a rule, active = well fitted curve in the direction sought with a large enough effect; inconclusive = small, poorly fitted or top-dose-only effect, or another doubt; inactive = no such curve, though single readings can be large; an effect the other way counts as inactive or inconclusive.
# Legend:
# [1] = Primary qHTS for small molecule stabilizers of the endoplasmic reticulum resident proteome: Secreted ER Calcium Modulated Protein (SERCaMP) assay (AID 1508630)
# Method in brief: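 GLuc-SERCaMP-expressing SH-SY5Y cells, pretreated 16 h with compound, are challenged with thapsigargin to empty ER calcium stores; after 4 h, coelenterazine is added directly to the medium and luminescence is imaged.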
# [2] = Viability counterscreen for antagonist of constitutive androstane receptor (CAR) against the NCATS DSHEA and TCM libraries (AID 1794837);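 also: compound exposure lasted 24 h before viability reading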
# Method in brief: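 Viability was measured by CellTiter-Fluor fluorescence (405/540 nm, 1 hr) in HepG2-CYP2B6-hCAR cells. Cells were co-treated 24 hr with 48 uM CITCO (final), antagonist mode, and test substances.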
# [3] = Viability counterscreen for agonist of constitutive androstane receptor (CAR) against the NCATS DSHEA and TCM libraries (AID 1794838);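 also: cells exposed to compound for 24 h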
# Method in brief: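 Cell viability, from CellTiter-Fluor fluorescence (405/540 nm), was scored after a 24 h, 37C exposure of HepG2 cells carrying CYP2B6 reporter and hCAR to test substances in presence of 0.75 uM PK11195.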
# [4] = target: Nuclear receptor subfamily 1 group I member 3 (Homo sapiens) (UniProt Q14994); assay: Primary qHTS for agonist of constitutive androstane receptor (CAR) against the NCATS DSHEA and TCM libraries (AID 1794839);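 also: HepG2 cells expressing human CAR with a CYP2B6 reporter plus PK11195 antagonist; luciferase reporter luminescence read with ONE-Glo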
# Method in brief: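 Agonist mode in presence of hCAR antagonist PK11195 (0.75 µM final): test substances, 24 h, 37 °C, on HepG2-CYP2B6-hCAR cells. Same-well readouts: fluorescence viability, then ONE-Glo luminescence; CITCO as reference agonist.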
# [5] = target: Cytochrome P450 2D6 (Homo sapiens) (UniProt P10635); assay: Cytochrome P450 family 2 subfamily D member 6 (CYP2D6) small molecule antagonists: luciferase biochemical (cell-free) qHTS assay (AID 1645840; active = well fitted curve in the direction sought with a large enough effect in the repeat runs; an effect the other way counts as inactive or inconclusive; also: nearly all actives have a fitted effect of over 55% in size; also: potency is read from the fitted curve at half-maximal effect; as to activity change, negative = inhibition: series mostly up to about 57 µM)
# Method in brief: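 P450-Glo luminescent screen: recombinant CYP2D6 enzyme–proluciferin substrate mix preincubated with compound 10 min at room temperature, then NADPH regeneration added for 1 h at room temperature. Detection reagent added for 20 min; luciferin light read as relative luminescence units.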
# [6] = A High-Content qHTS Against Drug Library for the Identification of Small Molecules that Inhibit DYT1 Early Onset Primary Dystonia-Associated Cell Pathology (AID 1645839; calls by dose curve; also: series mostly up to about 46 µM)
# Method in brief: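 Readout: %pathology, the punctate EGFP-TorsinA distribution from imaging, as the primary channel and cell count as the toxicity counterscreen. HEK293 Flp-In cells expressing delE TorsinA were induced with tetracycline and treated with compound for 48 h.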
# [7] = Primary qHTS for inhibitors of nuclear receptor binding SET domain protein 2 (NSD2) in an isogenic RCH-ACV NSD2 p.E1099K mutant (9B) (AID 1645876); also: nearly all actives have a fitted effect of over 70% in size; also: potency is read from the fitted curve at half-maximal effect
# [8] = NCATS anti-infectives library activity on HEK293 viability as a counter-qHTS vs the C. elegans viability qHTS (AID 1745854);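 also: HEK293 cells exposed to compounds for 24 hr before the viability read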
# Method in brief: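 Cytotoxicity in human HEK293 cells is measured by ATP-dependent CellTiter-Glo luminescence following a 24 hr incubation with titrated library compounds at 37C. Top final concentration is 41.7 uM.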
# [9] = NCATS anti-infectives library activity on the primary C. elegans qHTS viability assay (AID 1745855; calls by dose curve; also: potency is read from the fitted curve at half-maximal effect)
# Method in brief: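 Viability is taken from GFP fluorescence of PE254-GFP-FLuc C. elegans imaged by laser cytometry over 7 days. Ten L1 worms per well grow at 21 °C on TOP10 E. coli capsules with titrated compound; levamisole marks toxicity.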
# [10] = target: Cytochrome P450 2C9 (Homo sapiens) (UniProt P11712); assay: Cytochrome P450 family 2 subfamily C member 9 (CYP2C9) small molecule antagonists: luciferase biochemical (cell-free) qHTS assay (AID 1645842; active = well fitted curve in the direction sought with a large enough effect in the repeat runs; an effect the other way counts as inactive or inconclusive; also: nearly all actives have a fitted effect of over 55% in size; also: potency is read from the fitted curve at half-maximal effect; as to activity change, negative = inhibition: series mostly up to about 57 µM)
# Method in brief: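 Luminescence, after 20 min with luciferin detection reagent, reflected CYP2C9 turnover during a 1 h NADPH-driven reaction at 37C. Enzyme-substrate mix contained 0.4% bovine serum albumin and was preincubated with compound 10 min at room temperature.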
# [11] = Primary qHTS for inhibitors of nuclear receptor binding SET domain protein 2 (NSD2) in an RCH-ACV wild type WT cells (2C) (AID 1645877); also: nearly all actives have a fitted effect of over 70% in size; also: potency is read from the fitted curve at half-maximal effect
# [12] = target: Rap guanine nucleotide exchange factor 3 (Homo sapiens) (UniProt O95398); assay: Confirmatory qHTS for antagonist of cAMP-regulated guanine nucleotide exchange factor 3 (EPAC1) (AID 1645880); also: nearly all actives have a fitted effect of over 55% in size
# Method in brief: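 Nucleotide exchange uses 100 nM EPAC1, 250 nM RAP1B-BODIPY-GDP and 50 uM GDP, with compounds in a concentration-titration series. After 5 min at room temperature, fluorescence (480 nm ex/540 nm em) is read every 5 min for 30 min. Data are normalized to control ATA and DMSO.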
# [13] = target: Rap guanine nucleotide exchange factor 3 (Homo sapiens) (UniProt O95398); assay: Confirmatory qHTS for agonist of cAMP-regulated guanine nucleotide exchange factor 3 (EPAC1) (AID 1645881);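 also: EPAC1 catalysed release of BODIPY-GDP from Rap1B seen as fluorescence loss; nearly all actives have a fitted effect of over 75% in size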
# [14] = target: Rap guanine nucleotide exchange factor 4 (Homo sapiens) (UniProt Q8WZA2); assay: Confirmatory qHTS for agonist of cAMP-regulated guanine nucleotide exchange factor 4 (EPAC2) (AID 1645884);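 also: nucleotide exchange releases bodipy-GDP from Rap1 and this lowers its fluorescence; nearly all actives have a fitted effect of over 65% in size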
# [15] = target: Rap guanine nucleotide exchange factor 4 (Homo sapiens) (UniProt Q8WZA2); assay: Confirmatory qHTS for antagonist of cAMP-regulated guanine nucleotide exchange factor 4 (EPAC2) (AID 1645885); also: nearly all actives have a fitted effect of over 25% in size
# [16] = target: Rap guanine nucleotide exchange factor 3 (Homo sapiens) (UniProt O95398); assay: Counterscreen qHTS for antagonist of cAMP-regulated guanine nucleotide exchange factor 3 (EPAC1) (AID 1645888);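 also: fluorescence loss as bound BODIPY-GDP is released from Rap1B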
# Method in brief: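 Measured: fluorescence of BODIPY-GDP bound to Rap1B, which falls as exchange proceeds. Conditions include 50 uM competing GDP, 5 and 30 min reads, and a later cAMP challenge for antagonist detection.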
# Chain of Rap guanine nucleotide exchange factor 4 (Homo sapiens) (Q8WZA2 whole entry, looked up): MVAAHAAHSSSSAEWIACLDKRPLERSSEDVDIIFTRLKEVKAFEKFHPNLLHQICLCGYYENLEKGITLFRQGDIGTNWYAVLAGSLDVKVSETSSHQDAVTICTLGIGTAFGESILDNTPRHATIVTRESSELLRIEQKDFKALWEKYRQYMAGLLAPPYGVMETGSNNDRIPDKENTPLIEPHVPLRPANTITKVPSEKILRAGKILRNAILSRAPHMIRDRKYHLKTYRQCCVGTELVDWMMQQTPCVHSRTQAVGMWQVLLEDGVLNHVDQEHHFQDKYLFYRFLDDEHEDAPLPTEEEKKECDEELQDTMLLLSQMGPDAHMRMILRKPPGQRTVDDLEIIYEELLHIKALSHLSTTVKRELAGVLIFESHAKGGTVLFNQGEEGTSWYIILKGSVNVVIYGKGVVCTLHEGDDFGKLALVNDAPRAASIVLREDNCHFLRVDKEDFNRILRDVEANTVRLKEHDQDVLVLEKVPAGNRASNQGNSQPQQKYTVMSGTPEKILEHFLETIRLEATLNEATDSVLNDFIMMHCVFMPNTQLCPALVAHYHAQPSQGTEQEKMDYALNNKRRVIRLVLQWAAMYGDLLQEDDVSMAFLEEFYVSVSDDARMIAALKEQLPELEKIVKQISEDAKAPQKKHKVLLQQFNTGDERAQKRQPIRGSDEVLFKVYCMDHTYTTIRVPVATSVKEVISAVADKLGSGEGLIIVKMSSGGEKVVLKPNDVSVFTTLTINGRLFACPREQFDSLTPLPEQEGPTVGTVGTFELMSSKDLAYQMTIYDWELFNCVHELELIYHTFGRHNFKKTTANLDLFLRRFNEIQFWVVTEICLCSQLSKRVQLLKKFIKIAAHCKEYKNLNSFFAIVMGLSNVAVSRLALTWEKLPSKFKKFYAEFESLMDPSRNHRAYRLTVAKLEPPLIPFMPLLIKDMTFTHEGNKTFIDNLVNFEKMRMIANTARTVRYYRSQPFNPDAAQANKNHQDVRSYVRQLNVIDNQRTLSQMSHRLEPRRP
# Chain of Cytochrome P450 2D6 (Homo sapiens) (P10635 whole entry, looked up): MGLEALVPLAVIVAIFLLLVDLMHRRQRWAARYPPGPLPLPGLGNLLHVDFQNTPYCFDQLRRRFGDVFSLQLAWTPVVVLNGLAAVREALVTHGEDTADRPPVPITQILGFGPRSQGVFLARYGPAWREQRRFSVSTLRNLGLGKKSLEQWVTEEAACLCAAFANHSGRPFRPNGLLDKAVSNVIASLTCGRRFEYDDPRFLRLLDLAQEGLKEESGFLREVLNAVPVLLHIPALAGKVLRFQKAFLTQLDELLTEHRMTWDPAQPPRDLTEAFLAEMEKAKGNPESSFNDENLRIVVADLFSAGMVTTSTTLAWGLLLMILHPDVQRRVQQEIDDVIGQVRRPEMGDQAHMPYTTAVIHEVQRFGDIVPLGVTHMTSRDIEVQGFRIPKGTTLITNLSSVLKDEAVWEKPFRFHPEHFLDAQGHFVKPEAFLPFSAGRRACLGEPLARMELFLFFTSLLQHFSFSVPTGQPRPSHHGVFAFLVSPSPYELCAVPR
# Chain of Rap guanine nucleotide exchange factor 3 (Homo sapiens) (O95398 whole entry, looked up): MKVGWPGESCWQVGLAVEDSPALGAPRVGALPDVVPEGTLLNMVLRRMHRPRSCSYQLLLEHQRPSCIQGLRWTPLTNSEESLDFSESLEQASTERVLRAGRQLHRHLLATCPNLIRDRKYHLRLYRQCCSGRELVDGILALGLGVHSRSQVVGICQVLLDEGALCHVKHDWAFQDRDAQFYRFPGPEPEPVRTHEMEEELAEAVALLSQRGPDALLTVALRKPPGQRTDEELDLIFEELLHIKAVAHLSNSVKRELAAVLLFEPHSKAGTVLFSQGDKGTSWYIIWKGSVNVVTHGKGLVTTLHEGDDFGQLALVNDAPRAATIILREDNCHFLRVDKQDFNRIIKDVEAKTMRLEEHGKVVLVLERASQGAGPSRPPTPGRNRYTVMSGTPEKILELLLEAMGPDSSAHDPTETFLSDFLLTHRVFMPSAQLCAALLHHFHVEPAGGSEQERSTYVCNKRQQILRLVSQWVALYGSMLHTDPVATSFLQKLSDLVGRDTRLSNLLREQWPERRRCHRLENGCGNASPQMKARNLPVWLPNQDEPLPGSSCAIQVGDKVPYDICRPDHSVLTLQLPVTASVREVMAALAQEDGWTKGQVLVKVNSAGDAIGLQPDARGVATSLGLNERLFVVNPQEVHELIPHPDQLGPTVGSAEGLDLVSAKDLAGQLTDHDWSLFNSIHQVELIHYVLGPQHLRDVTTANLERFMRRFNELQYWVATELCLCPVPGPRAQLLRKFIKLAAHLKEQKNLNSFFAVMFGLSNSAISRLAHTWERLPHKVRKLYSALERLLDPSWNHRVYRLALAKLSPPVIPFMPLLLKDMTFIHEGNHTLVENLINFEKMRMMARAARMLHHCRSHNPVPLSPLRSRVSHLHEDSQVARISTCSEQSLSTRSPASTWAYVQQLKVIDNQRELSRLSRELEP
# Chain of Nuclear receptor subfamily 1 group I member 3 (Homo sapiens) (Q14994 whole entry, looked up): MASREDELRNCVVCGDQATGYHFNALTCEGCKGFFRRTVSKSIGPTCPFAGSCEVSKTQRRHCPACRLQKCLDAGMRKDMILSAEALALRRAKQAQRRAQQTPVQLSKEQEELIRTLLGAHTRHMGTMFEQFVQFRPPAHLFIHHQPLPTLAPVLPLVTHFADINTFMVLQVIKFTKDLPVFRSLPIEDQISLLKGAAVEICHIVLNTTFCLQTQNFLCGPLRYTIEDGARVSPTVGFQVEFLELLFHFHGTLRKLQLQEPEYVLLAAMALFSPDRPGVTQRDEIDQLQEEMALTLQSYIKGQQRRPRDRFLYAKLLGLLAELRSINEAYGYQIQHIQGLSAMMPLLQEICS
# Chain of Cytochrome P450 2C9 (Homo sapiens) (P11712 whole entry, looked up): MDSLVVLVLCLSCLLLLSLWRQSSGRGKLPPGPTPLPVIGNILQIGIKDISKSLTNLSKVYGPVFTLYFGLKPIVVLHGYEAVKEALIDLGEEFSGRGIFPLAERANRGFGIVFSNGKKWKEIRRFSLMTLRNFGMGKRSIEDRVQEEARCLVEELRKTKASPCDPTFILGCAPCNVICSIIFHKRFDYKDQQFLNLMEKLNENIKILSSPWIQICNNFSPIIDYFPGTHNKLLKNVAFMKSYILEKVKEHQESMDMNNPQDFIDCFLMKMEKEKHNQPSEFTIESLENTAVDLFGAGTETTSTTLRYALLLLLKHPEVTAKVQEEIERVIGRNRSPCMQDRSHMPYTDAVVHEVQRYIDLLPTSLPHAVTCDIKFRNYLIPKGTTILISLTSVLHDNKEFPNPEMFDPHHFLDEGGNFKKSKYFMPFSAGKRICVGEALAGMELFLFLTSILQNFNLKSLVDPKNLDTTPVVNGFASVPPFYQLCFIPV
smiles,measurement,setting,value
CC/C=C\C/C=C\C/C=C\C/C=C\C/C=C\C/C=C\CCC(=O)O,outcome,[1],inactive
same,outcome,[2],inactive
same,outcome,[3],inactive
same,Potency,[4],inactive
CCCOc1cc(N)ccc1C(=O)OCCN(CC)CC,Potency,[5],3.38 µM (active)
CC/C=C\C/C=C\C/C=C\CCCCCCCC(=O)O,"activity change, negative = inhibition",[1],-26.6% [at 3.88 µM]
same,outcome,[2],inactive
same,outcome,[3],inactive
same,Potency,[4],inactive
N[C@H](CC(=O)O)C(=O)O,outcome,[1],inactive
O=C1c2ccccc2C(=O)c2c1ccc(O)c2O,outcome,[6],inactive
N#Cc1ccc2c(c1)N(CCCN1CCC(O)CC1)c1ccccc1S2,outcome,[1],inactive
CC(C)=CCC/C(C)=C/CC/C(C)=C/CC/C=C(\C)CC/C=C(\C)CCC=C(C)C,Potency,[5],inactive
CNC(=O)[C@H](Cc1c[nH]c2ccccc12)NC(=O)[C@@H](CC(=O)NO)CC(C)C,outcome,[1],inactive
same,Potency,[7],inactive
same,outcome,[8],inactive
same,Potency,[9],inactive
CN(C)CCCSc1ccccc1NC(=O)/C=C/c1ccccc1,outcome,[1],inactive
same,outcome,[6],inactive
same,Potency,[5],0.347 µM (active)
same,Potency,[10],inactive
same,Potency,[7],inactive
same,Potency,[11],inactive
CCC(C)[C@@H](N)C(=O)O (stereo not given in full),outcome,[1],inactive
O=C(O)Cc1cc(I)c(Oc2ccc(O)c(I)c2)c(I)c1,outcome,[1],inactive
same,Potency,[7],20.5 µM (active)
Nc1ccc(N=Nc2ccccc2)c(N)n1,outcome,[1],inactive
same,Potency,[5],17.4 µM (active)
same,Potency,[10],13.8 µM (active)
same,outcome,[8],inactive
O=C(OCc1ccccc1)c1ccc(O)cc1,outcome,[6],inactive
O=C(O)Cc1nn(Cc2ccc(Br)cc2F)c(=O)c2ccccc12,outcome,[1],inactive
CCN1C(=O)NC(c2ccccc2)C1=O (stereo not given),Potency,[5],inactive
O=P(O)(O)OP(=O)(O)O,Potency,[5],inactive
NC[C@H]1O[C@H](O[C@H]2[C@H](O)[C@@H](O[C@H]3O[C@H](CO)[C@@H](O)[C@H](N)[C@H]3O)[C@H](N)C[C@@H]2N)[C@H](N)C[C@@H]1O,outcome,[1],inactive
same,Potency,[7],inactive
same,Potency,[11],inactive
CN(C)c1ccc(C(=C2C=CC(=[N+](C)C)C=C2)c2c(O)c(S(=O)(=O)[O-])cc3cc(S(=O)(=O)O)ccc23)cc1,Potency,[5],15.1 µM (active)
CCCCC[C@H](O)/C=C/[C@H]1[C@H](O)CC(=O)[C@@H]1CCCCCCC(=O)O,"activity change, negative = inhibition",[1],-7.33% [at 3.88 µM]
same,Potency,[7],0.0661 µM (active)
same,Potency,[11],20.9 µM (active)
CN1C(=O)OC(C)(C)C1=O,Potency,[5],inactive
O=S(=O)(O)CC(S)CS (stereo not given),Potency,[5],inactive
Cc1ncc(C[n+]2csc(CCO)c2C)c(N)n1,outcome,[2],inactive
same,outcome,[3],inactive
same,Potency,[4],inactive
CCCCC(=O)O[C@H]1CC[C@H]2[C@@H]3CCc4cc(O)ccc4[C@H]3CC[C@]12C,outcome,[12],inactive
same,outcome,[13],inactive
same,outcome,[14],inactive
same,Potency,[15],inactive
O=C(O)c1cc(N=Nc2ccc(O)c(C(=O)O)c2)ccc1O,outcome,[13],inactive
same,outcome,[14],inactive
C=C1CC[C@H](O)CC1=C/C=C1\CCC[C@]2(C)[C@@H]([C@H](C)/C=C/[C@H](C)C(C)C)CC[C@@H]12,outcome,[2],inactive
same,outcome,[3],inactive
same,Potency,[4],inactive
CC(C)=CCC/C(C)=C/CC/C(C)=C/CC/C(C)=C/CC1=C(C)C(=O)c2ccccc2C1=O,outcome,[2],inactive
same,outcome,[3],inactive
same,Potency,[4],inactive
COc1cc(NCCCC(C)N)c2ncccc2c1 (stereo not given),outcome,[16],inactive
C=CC[C@@H]1/C=C(\C)C[C@H](C)C[C@H](OC)[C@H]2O[C@@](O)(C(=O)C(=O)N3CCCC[C@H]3C(=O)O[C@H](/C(C)=C/[C@@H]3CC[C@@H](O)[C@H](OC)C3)[C@H](C)[C@@H](O)CC1=O)[C@H](C)C[C@@H]2OC,Potency,[9],3.65 µM (active)
